# Data reported in PubChem BioAssay (NCI).
# Compounds without any hit were thinned out: in the full panel of roughly 83,000, 20% have a hit.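 Cells were grown in 96-well plates and exposed to the test compound at a single concentration for 48 hours; results are reported as percent growth, with values below 10 considered active.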 Unmarked numbers belong to inactive results. Activity calls are given as the source filed them.
# What was measured:
# Assay in all cases: NCI-60 one-dose screen, 48 h (100 = growth as untreated, 0 = no growth, -100 = all killed)
# [1] = system: DU-145 prostate; details: 10 µM unless noted
# [2] = system: K-562 leukemia; details: 10 µM unless noted
# [3] = system: MALME-3M melanoma; details: 10 µM unless noted
# [4] = system: MDA-MB-231 breast; details: 10 µM unless noted
# [5] = system: RXF 393 renal; details: 10 µM unless noted
# [6] = system: SF-268 CNS; details: 10 µM unless noted
# [7] = system: SF-295 CNS; details: 10 µM unless noted
# [8] = system: SF-539 CNS; details: 10 µM unless noted
# [9] = system: UACC-257 melanoma; details: 10 µM
# [10] = system: M14 melanoma; details: 10 µM unless noted
SMILES,growth [1],growth [2],growth [3],growth [4],growth [5],growth [6],growth [7],growth [8],growth [9],growth [10]
CC(C)C[C@H](NC(=O)[C@@H](Cc1ccccc1)n1ccc(Nc2ccccc2)cc1=O)B(O)O,35.3%,3.2% (active),-39.1% (active),-24.8% (active),-80.2% (active),-31.6% (active),-20.6% (active),-17.7% (active),-36.6% (active),9.32% (active)
COc1ccc(/C=C/C(=O)c2ccc(NC(=O)CN3CCN(c4cc5c(cc4F)c(=O)c(C(=O)O)cn5C4CC4)CC3)cc2)cc1,126%,104%,94.5%,96.2%,98.4%,113%,95.3%,108%,96.5%,96.9%
C=CCOc1cccc(/C=C/C(=O)c2sc(Nc3cccnc3)nc2C)c1,38.4%,28.9%,94.6%,95.4%,83.5%,81.7%,88.5%,76.7%,97.2%,71.2%
Cc1cc(-c2ccccc2)c(C)n1Cc1ccc(Cl)cc1,86.6%,13%,59.4%,67%,61.4%,58.5%,39.7%,39.4%,48.4%,17.7%
COc1cccc(C2CC(=O)Nc3c2c(C)nn3-c2nc3ccccc3[nH]2)c1OC (stereo not drawn),76.5%,40.9%,52.3%,82.1%,64.2%,76.4%,7.64% (active),99.7%,79.1%,65.4%
COC12CC(=O)C(C(C)=O)=C(O)C1(C)c1c(O)c(C)c(O)c(C(C)=O)c1O2 (stereo not drawn),90.2%,70.4%,90.7%,92.7%,90.3%,78.4%,13.3%,78.5%,90.7%,66.7%
COc1ccc(-n2cnc3c(sc4ncc(Cl)cc43)c2=O)cc1,83.6%,87.9%,88.2%,113%,106%,65.8%,44.2%,91.6%,90.8%,105%
COc1ccc(S(=O)(=O)N2CCN(c3cc4c(cc3F)c(=O)c(C(=O)O)cn4C3CC3)CC2)c(OC)c1,98.3%,89.1%,98%,101%,102%,81.8%,91.4%,88.8%,100%,92.5%
COc1ccc(NC(=O)CSc2nc3ccccc3c(=O)n2Cc2cc(OC)c(OC)c(OC)c2)cc1,95.6%,79.8%,88.2%,73.8%,82.9%,85.1%,106%,79%,94.3%,99.4%
COc1cc(Cn2c(SCCC(=O)Nc3ccc(F)cc3)nc3ccccc3c2=O)cc(OC)c1OC,101%,70.8%,91.7%,65.9%,74.3%,80.9%,88.2%,84.2%,93.2%,93%
CC(C)(C)c1ccc(S(=O)(=O)Oc2ccc3c4c(c(=O)oc3c2)CCCCC4)cc1,77.4%,38.5%,44%,80.2%,48.1%,61.1%,2.71% (active),42.7%,48.9%,39.4%
O=S(=O)(O)CCl,109%,94.6%,102%,108%,107%,100%,102%,101%,98.5%,97.1%
O=S(=O)(NCCCNc1nccc(-c2c(-c3ccccc3)nc3sccn23)n1)c1ccc(F)cc1,44.8%,26.4%,67.9%,58.4%,47.2%,51%,29.8%,82%,71.3%,35%
C=CCN=C1NC(=O)/C(=C/c2cc(C(C)(C)C)c(O)c(C(C)(C)C)c2)S1,84%,30.8%,75.4%,86.8%,62.4%,82%,69.3%,87.6%,93%,52.4%
CC(=O)n1cc([C@H]2CC[C@H](c3cn(C(C)=O)c4ccccc34)c3c2[nH]c2ccccc32)c2ccccc21,93.2%,69.9%,91.4%,70.8%,96.5%,76.9%,80%,92.7%,89.5%,79.1%
O=C(CN1CCOCC1)Nc1ccc(-c2nc3ccccc3s2)cc1,109%,99.3%,117%,96.8%,111%,110%,98.2%,89.7%,101%,101%
CC(C)(C)OC(=O)N[C@@H](Cc1ccccc1)C(=O)N(Cc1ccccc1)C1(C(=O)NCc2ccccc2)CCN(Cc2ccccc2)CC1,75.6%,11%,25.6%,22.9%,61.9%,58.5%,39.2%,47.2%,24.2%,40.2%
CCOC(=O)C1=C(C)NC(=O)NC1c1ccc(OCC(=O)N/N=C/c2ccc(Cl)cc2)cc1 (stereo not drawn),106%,94.9%,101%,98.7%,95.6%,95.1%,99.5%,91.3%,68.7%,94.6%
COc1ccc(-c2nc(-c3nc4ccc(F)cc4[nH]3)cc3c2[nH]c2ccccc23)cc1,25.6%,20.3%,39.1%,43.6%,56.5%,41.3%,55.5%,69.1%,9.58% (active),36%
Nc1c(C(=O)Nc2ccccc2)sc2nc3c(cc12)CCCCC3,4.69% (active),14.8%,-5.3% (active),22.2%,-5.96% (active),30.5%,-4.71% (active),7.96% (active),41.5%,6.74% (active)
COc1ccc(C(=O)c2cc(OC)c(OC)c(OC)c2)cc1/C=C/C(=O)c1ccc2c(c1)OCO2,33.8%,12.9%,12.5%,11.2%,17.4%,8.85% (active),77.3%,-33.8% (active),51.3%,25.3%
CCn1c(=O)c2c(=O)c3c4c(oc3oc2c2ccccc21)C(=O)c1ccccc1C4=O,92.4%,28.6%,113%,6.33% (active),106%,84.3%,95.1%,89.9%,90.6%,89.8%
C[C@]12CC[C@@H]3c4cc(O)c(O)cc4CC[C@H]3[C@@H]1CC[C@@H]2O,39.1%,7.32% (active),16.8%,48.1%,28.7%,46.7%,35%,-1.85% (active),31.2%,23.4%
O=c1cc(C2NCCc3c2[nH]c2ccccc32)c2c(ccc3ccccc32)o1 (stereo not drawn),59.6%,52.9%,60.1%,80.7%,44.2%,85.9%,81.8%,79.4%,–,65.2%
COc1ncc(-c2ccc3ncnc(Nc4cccc(Cl)c4)c3c2)cc1N(S(C)(=O)=O)S(C)(=O)=O,54.8%,94.2%,44.8%,67.3%,68.8%,73.2%,76%,76.2%,–,73.7%
Cc1cc(N/C=c2\sc3ncnn3c2=O)no1,93.7%,98.5%,87.3%,102%,113%,90.1%,99%,107%,105%,92.8%
